From PubChem BioAssay
FLuc modulator: firefly luciferase modulation, counter-screen for miR-21 project. P08659. purified FLuc, Km substrates, luminescence inhibition. Potency, µM (doses to about 57.5 µM), without a hit: at the highest dose activity change, negative = inhibition, actives largely listed as inhibitors. 6.9% of 360,000 active. AID 588342;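 also: plate controls were vehicle for no effect and reference inhibitor for full effect; nearly all actives have a fitted effect of over 55% in size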
Target sequence (P08659 whole entry, looked up): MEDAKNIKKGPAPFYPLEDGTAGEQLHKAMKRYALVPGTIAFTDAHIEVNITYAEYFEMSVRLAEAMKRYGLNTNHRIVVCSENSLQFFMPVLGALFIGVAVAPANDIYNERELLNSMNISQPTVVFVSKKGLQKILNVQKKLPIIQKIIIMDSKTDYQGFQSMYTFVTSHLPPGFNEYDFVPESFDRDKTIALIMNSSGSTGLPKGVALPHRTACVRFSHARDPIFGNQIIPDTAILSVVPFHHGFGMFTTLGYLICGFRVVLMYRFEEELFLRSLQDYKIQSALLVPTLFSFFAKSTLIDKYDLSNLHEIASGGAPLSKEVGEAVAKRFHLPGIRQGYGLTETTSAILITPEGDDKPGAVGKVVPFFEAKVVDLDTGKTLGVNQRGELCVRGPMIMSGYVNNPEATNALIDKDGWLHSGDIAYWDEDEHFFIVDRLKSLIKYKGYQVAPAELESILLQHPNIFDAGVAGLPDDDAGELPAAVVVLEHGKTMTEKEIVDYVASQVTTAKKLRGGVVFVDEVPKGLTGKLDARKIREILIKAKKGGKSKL
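Biochemical qHTS of compounds, final roughly 60 µM downward over six points, against 10 nM purified firefly luciferase using Km concentrations of substrates (10 uM D-luciferin, 10 uM ATP) in Tris acetate pH 7.5 buffer; luminescence output.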
SMN2 splice up: increases expression of the SMN2 splice variant | Potency, µM (top dose mostly 46.1 µM), for the others: at the highest dose activity change, positive = activation, usual class: activators | 2.8% of 210,000 active | AID 1458 | HEK293 SMN2-luciferase splicing reporter, luminescence, 30-36 h; also: % of control where 0% means no effect; nearly all actives have a fitted effect of over 55% in size
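HEK293 cells carry an SMN2 minigene-luciferase reporter in which exon 7 inclusion puts luciferase in frame. Cells were seeded at 2000 cells/well, attached for 10-12 hours, then exposed to compounds for 30-36 hours at 37C before ONE-Glo luminescence.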
NPC1 promoter act: activates the NPC1 promoter. Huh7 NPC1 promoter luciferase reporter, 24 h. Potency, µM (doses to about 9.22 µM), without a hit: at the highest dose activation, actives largely listed as activators. AID 485313. 2.4% of 320,000 active; also: % of control where 0% means no effect; nearly all actives have a fitted effect of over 60% in size
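In 1536-well qHTS, Huh7 cells harboring an NPC1 promoter–luciferase construct received compound for 24 h; activation was quantified by luminescence following luciferase reagent addition.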
Rab9 promoter act: activates the Rab9 promoter. Huh7 Rab9 promoter-luciferase reporter, luminescence, 24 h. AID 485297. 2.8% of 320,000 active. Potency, µM (titrated, usually from 9.22 µM), inactives show at the top dose activation, negative = inhibition, most hits filed as activators; also: % of control where 0% means no effect; nearly all actives have a fitted effect of over 60% in size
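Luminescence read-out: Huh7 cells stably expressing Rab9-luciferase, treated 24 h with compound at 37 °C, then lysed with luciferase reagent for 10 min at ambient before reading.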
KinaseGlo FLuc: counter-screen: inhibitors of Kinase-Glo firefly luciferase; Q27757; Kinase-Glo luciferase, ATP luminescence, 8 min; Potency, µM (titrated, usually from 38.3 µM), for the others: at the highest dose activity change, negative = inhibition, hits mostly inhibitors; 0.28% of 200,000 active; AID 1379; also: % is scaled to controls: 0 for no effect and ±100 for the full control effect; nearly all actives have a fitted effect of over 60% in size
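Light output from Kinase-Glo luciferase with luciferin and 10 uM ATP in 50 mM imidazole pH 7.2, KCl, MgCl2, Tween 20, BSA; compound pin-delivered, 8-min ambient incubation, then luminescence read.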
* marks the source's active call; other numbers are inactive results; [ ] = dose if it differs, or a comment. The list is not random: actives were taken first. Their share in the collection is about 7.3%. Calls follow the shape of the dose curve; as a rule, active = well fitted curve in the direction sought with a large enough effect; inconclusive = small, poorly fitted or top-dose-only effect, or another doubt; inactive = no such curve, though single readings can be large; an effect the other way counts as inactive or inconclusive. Potency is read from the fitted curve at half-maximal effect.

`CCCC(O)c1nc2ccccc2n1CCCCOc1ccc(OC)cc1` (stereo unspecified) gave FLuc modulator -12%.
`Cc1cc(C)cc(-c2nc(-c3ccncc3)no2)c1` gave FLuc modulator 11µM*, SMN2 splice up -18%, NPC1 promoter act inconclusive, Rab9 promoter act inconclusive and KinaseGlo FLuc -7%.
Cc1ccc(OCc2ccc(-c3nc(C#N)c(NCc4cccnc4)o3)o2)cc1 was read as FLuc modulator -16%.
Screening O=C(CSc1nccc(=O)[nH]1)Nc1ccc(N2CCOCC2)cc1 returned FLuc modulator inconclusive, NPC1 promoter act -3% and Rab9 promoter act 0%.
For CC(=O)c1cccc(NC(=O)c2noc3c2CCc2ccccc2-3)c1 the results were FLuc modulator 2.4µM*, SMN2 splice up 3.5µM*, NPC1 promoter act 4µM*, Rab9 promoter act 2.5µM* and KinaseGlo FLuc -1%.
COc1cccc(C(=O)N2c3ccc(C)cc3C(C)(c3ccccc3)CC2(C)C)c1 (stereo unspecified) was read as FLuc modulator -2% and SMN2 splice up -51%.
For COc1cc(/C=C2/N=C(c3ccccc3F)OC2=O)cc(Cl)c1OS(C)(=O)=O the results were FLuc modulator 8.5µM*, SMN2 splice up 19%, NPC1 promoter act -4%, Rab9 promoter act -1% and KinaseGlo FLuc 0%.
COC1=C/C(=C/c2c(N)n3c(nc2=O)sc2cc(S(C)(=O)=O)ccc23)C=CC1=O was read as FLuc modulator 9.5µM*, NPC1 promoter act -1% and Rab9 promoter act 27%.
`CCOC(=O)C(C)NC(=O)C1CCN(c2ncnc3c2nc2n3CCCCC2)CC1` (stereo unspecified) gave FLuc modulator 1%.
For CC(C)CN1CCC(=O)N(CCSc2ccccc2)CC1 the results were FLuc modulator 24µM*, NPC1 promoter act 1.6µM* and Rab9 promoter act 1.6µM*.
`COc1ccc(/C=C/C(=O)Nc2sc(C)c(C)c2C(=O)O)cc1` gave FLuc modulator 1.3µM* and SMN2 splice up 1%.
For Cc1cc(/C=N/NC(=O)CC2(C)OCCO2)c(C)n1-c1cc(Cl)cc(Cl)c1 the results were FLuc modulator -3%, SMN2 splice up -30%, NPC1 promoter act -1%, Rab9 promoter act -8% and KinaseGlo FLuc -2%.
For O=C(/C=C/c1ccco1)Nc1cccnc1Cl the results were FLuc modulator 15µM*, NPC1 promoter act 4µM* and Rab9 promoter act 4µM*.
Screening Cc1cc(Cl)ccc1NC(=O)CCS(=O)(=O)c1ccc2c(c1)CC(C)N2C(=O)C1CC1 (stereo unspecified) returned FLuc modulator -1%.
`CCOC(=O)c1c(C)oc2nc(C)nc(NCCc3ccc(OCC)c(OCC)c3)c12` gave FLuc modulator -11%.
Screening CCOc1cccc(C(=O)NC(=S)Nc2ccccc2)c1 returned FLuc modulator 6.7µM*, SMN2 splice up 11µM*, NPC1 promoter act inconclusive, Rab9 promoter act inconclusive and KinaseGlo FLuc 1%.
CSc1ccc(/C=N/Nc2cccc(C(=O)O)c2)cc1 was read as FLuc modulator 0.076µM*, SMN2 splice up 0.25µM*, NPC1 promoter act inconclusive, Rab9 promoter act 0.089µM* and KinaseGlo FLuc -2%.
For Cc1cc(C)c(NC(=O)CCn2c(=O)c3cccn3c3cccnc32)c(C)c1 the results were FLuc modulator 0%.
`CCOC(=O)c1cc(-c2ccc(N)cc2)sc1N` gave FLuc modulator 15µM*, SMN2 splice up 11µM*, NPC1 promoter act 2.8µM*, Rab9 promoter act 2.2µM* and KinaseGlo FLuc -2%.
`O=C1CC(/C=C/c2ccccc2)=Nc2ccccc2N1` gave FLuc modulator 2.7µM*, SMN2 splice up -5%, NPC1 promoter act 2µM*, Rab9 promoter act 0.89µM* and KinaseGlo FLuc -17%.
`N#Cc1cc2ccccc2nc1N` gave FLuc modulator -5%, SMN2 splice up 7%, NPC1 promoter act 0%, Rab9 promoter act 10% and KinaseGlo FLuc -3%.
COc1ccc(-c2csc(NC3=NCCCCC3)n2)cc1 was read as FLuc modulator 12µM*, SMN2 splice up -4%[1.84 µM], NPC1 promoter act inconclusive, Rab9 promoter act inconclusive and KinaseGlo FLuc -1%.
CCn1cc2c(n1)-c1c(oc(C(=O)Nc3cccc(C(F)(F)F)c3)c1C)CC2 was read as FLuc modulator 0%.
`Cc1nn(C)c(C)c1CNC(=O)/C=C/c1ccccc1F` gave FLuc modulator -13%, SMN2 splice up -61%, NPC1 promoter act -3%, Rab9 promoter act -6% and KinaseGlo FLuc -4%.
Screening Cc1ccc(C)c(OCC(=O)O/N=C(\N)c2cccnc2)c1 returned FLuc modulator -18%, NPC1 promoter act -1% and Rab9 promoter act 11%.
CCOc1ccc(NC(=O)Cn2c(=O)n(-c3ccc(C)cc3)c(=O)c3cc(OC)c(OC)cc32)cc1 was read as FLuc modulator -1% and SMN2 splice up 8%.
COc1ccc2cc(C(=O)c3ccccc3)c(=O)oc2c1 was read as FLuc modulator inconclusive, SMN2 splice up -7%, NPC1 promoter act inconclusive, Rab9 promoter act inconclusive and KinaseGlo FLuc -3%.
Screening CC(=O)c1cccc(Nc2nc(-c3sc(C)nc3C)cs2)c1 returned FLuc modulator inconclusive, NPC1 promoter act 4% and Rab9 promoter act -1%.
For CCOc1c(Br)cc(/C=N\NC(=O)c2ccccc2)cc1OC the results were FLuc modulator 5.4µM*, SMN2 splice up 7%, NPC1 promoter act -2%, Rab9 promoter act -3% and KinaseGlo FLuc 0%.
`Cc1ccccc1C(=O)Nc1cccc(OCc2cc(=O)n3c4c(sc3n2)CCCC4)c1` gave FLuc modulator inconclusive and SMN2 splice up -2%.
`Cc1cc(=O)[nH]c2nnc(-c3ccc(Br)cc3)n12` gave FLuc modulator 0.95µM*, NPC1 promoter act 2.8µM* and Rab9 promoter act inconclusive.
`COc1ccc(-c2ccc(NC(=O)c3ccco3)cc2)nn1` gave FLuc modulator 1.2µM*, NPC1 promoter act inconclusive and Rab9 promoter act 0.1µM*.
Cc1ccc(Cc2c(C)nc3nc(SCC(=O)NCCC(C)C)nn3c2C)cc1 was read as FLuc modulator 0% and SMN2 splice up 3%.
CCCCOc1ccccc1C(=O)Nc1onc2c1CCCC2 was read as FLuc modulator -15% and SMN2 splice up -18%.
COc1cccc(NC(=O)c2c(C)oc3nc(C)nc(N4CCCC4)c23)c1 was read as FLuc modulator 68%.
